This passage reports binding (percent of control) results from PubChem BioAssay AID588358 (NMMLSC, 2011).

Each structure is given as a SMILES string. About 1,500 (0.48%) of roughly 310,000 compounds were called active. Shown is part of a subset that was picked to be rich in actives. A number with no mark means an inactive call.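 How the source made its calls: active means binding more than 3 SD below its plate's average and above zero; inconclusive means below that plate limit but binding exactly zero; inactive means the rest.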

The target in this assay is Desmoglein-3 (Homo sapiens) (UniProt P32926). The assay can be described thus: blockers of anti-DSG3 scFv binding – biochemical, bead-based, flow cytometry, scFv-GFP, primary screen (AID 588358).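 Further: hits lower antibody fragment binding to DSG3.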 The note with it: DSG3-coupled beads, at 10 µM, active compounds read low. (In general: Flow cytometry measures light scatter and fluorescence of single cells or particles in a stream.)
Chain of Desmoglein-3 (Homo sapiens) (P32926 whole entry, looked up, the tested form may be a part): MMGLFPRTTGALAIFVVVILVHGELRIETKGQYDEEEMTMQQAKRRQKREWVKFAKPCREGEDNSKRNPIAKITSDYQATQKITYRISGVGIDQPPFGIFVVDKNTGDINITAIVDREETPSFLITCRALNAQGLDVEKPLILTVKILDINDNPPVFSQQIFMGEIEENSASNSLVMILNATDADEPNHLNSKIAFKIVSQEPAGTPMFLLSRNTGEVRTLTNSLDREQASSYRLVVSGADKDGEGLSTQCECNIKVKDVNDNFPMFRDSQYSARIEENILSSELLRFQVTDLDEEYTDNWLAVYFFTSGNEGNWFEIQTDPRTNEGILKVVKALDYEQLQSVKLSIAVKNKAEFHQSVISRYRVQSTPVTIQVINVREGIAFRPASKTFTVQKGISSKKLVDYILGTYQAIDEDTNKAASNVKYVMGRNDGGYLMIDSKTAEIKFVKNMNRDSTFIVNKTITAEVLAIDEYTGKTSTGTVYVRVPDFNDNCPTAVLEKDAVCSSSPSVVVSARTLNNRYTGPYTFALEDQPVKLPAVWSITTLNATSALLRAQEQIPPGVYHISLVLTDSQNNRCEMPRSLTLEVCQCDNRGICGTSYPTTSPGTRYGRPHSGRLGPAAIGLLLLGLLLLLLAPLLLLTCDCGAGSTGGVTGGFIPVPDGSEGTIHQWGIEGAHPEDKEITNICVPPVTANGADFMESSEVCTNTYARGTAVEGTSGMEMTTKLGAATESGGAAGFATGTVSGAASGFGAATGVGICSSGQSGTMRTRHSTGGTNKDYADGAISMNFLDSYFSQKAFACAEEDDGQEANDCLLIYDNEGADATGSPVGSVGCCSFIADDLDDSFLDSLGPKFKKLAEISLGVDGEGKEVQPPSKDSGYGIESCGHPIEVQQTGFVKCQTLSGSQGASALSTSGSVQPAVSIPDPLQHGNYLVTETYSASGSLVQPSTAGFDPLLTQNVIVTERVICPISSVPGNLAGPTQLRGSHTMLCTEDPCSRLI
`c1ccc(CCNC2CCCCCC2)cc1`: the binding (percent of control) is 68.9% (active).
As to `Cc1ncoc1C(=O)NCC1=C(c2cccc3ccccc23)C[C@@H]2CC[C@H]1N2Cc1ccco1`, the binding (percent of control) is 108%.
For `CN1CCC[C@@H]1CCO[C@](C)(c1ccccc1)c1ccc(Cl)cc1` the value was 102%; for `OC(CNC1CCCCC1)c1ccccc1` (stereo not given), 107%; for `c1cc2c(cc1CCNC1CCCCCC1)OCO2`, 97.2%.
